Experimental findings from article PMC4336329 (PLoS ONE, 2015) are described below.

About 14,000 (4.5%) of roughly 310,000 compounds showed an effect of 50% or more. Effects have a minus sign here. Shown is part of a subset that was picked to be rich in strong results.
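Note: peak tail current of the secondary pulse compared with the same well before compound.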

The target in this assay is human ether-à-go-go-related gene (hERG) potassium channel (human, UniProt Q12809). As to the kind of experiment: primary screen, population patch clamp on CHO cells stably expressing hERG; higher = less effect of the substance.
Chain of human ether-à-go-go-related gene (hERG) potassium channel (Q12809 whole entry, looked up): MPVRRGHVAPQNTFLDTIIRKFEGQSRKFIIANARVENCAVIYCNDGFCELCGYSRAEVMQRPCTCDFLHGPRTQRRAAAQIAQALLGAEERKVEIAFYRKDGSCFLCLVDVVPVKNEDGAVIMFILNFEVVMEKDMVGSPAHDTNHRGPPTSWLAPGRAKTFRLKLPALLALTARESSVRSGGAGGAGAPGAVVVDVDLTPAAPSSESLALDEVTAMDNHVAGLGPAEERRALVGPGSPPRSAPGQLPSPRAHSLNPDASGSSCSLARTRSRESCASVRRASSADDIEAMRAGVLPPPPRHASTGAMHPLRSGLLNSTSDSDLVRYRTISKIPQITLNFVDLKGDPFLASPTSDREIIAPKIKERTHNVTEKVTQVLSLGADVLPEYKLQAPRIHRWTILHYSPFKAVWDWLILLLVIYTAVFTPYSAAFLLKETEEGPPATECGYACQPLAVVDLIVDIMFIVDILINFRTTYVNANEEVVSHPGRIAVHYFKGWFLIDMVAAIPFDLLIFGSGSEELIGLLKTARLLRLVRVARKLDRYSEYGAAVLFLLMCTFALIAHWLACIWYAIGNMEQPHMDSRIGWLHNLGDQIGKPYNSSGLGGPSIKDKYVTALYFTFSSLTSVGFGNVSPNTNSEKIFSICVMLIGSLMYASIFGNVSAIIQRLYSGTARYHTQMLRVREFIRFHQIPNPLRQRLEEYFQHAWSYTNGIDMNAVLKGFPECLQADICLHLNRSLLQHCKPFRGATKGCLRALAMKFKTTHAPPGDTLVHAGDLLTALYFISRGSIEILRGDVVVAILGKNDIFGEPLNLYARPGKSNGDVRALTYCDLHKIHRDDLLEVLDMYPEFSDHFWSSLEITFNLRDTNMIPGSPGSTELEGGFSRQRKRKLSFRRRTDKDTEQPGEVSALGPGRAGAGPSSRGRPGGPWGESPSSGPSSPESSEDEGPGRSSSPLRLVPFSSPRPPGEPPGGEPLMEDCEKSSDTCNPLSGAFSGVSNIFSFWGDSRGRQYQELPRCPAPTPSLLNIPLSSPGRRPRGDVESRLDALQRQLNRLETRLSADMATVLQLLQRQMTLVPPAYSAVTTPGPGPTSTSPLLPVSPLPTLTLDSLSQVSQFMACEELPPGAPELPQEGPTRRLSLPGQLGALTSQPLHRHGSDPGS
As to `C=CCc1ccc(OC)c(OC)c1`, the “hERG current change (%, negative = inhibition) at 10uM” value is on record as 23.8%.

Take `O=C(Oc1ccc2ccccc2c1)c1ccco1`: the “hERG current change (%, negative = inhibition) at 10uM” value was 5.27%. On to `Cc1ccc(NCC(=O)N/N=C\c2cccc(O)c2)cc1`, for which the “hERG current change (%, negative = inhibition) at 10uM” value is recorded as 1.98%. As to `O=C(NCc1cccc(C(F)(F)F)c1)c1cc(-c2ccccc2)nn1CC1CC(c2cccnc2)=NO1` (stereo not shown), the “hERG current change (%, negative = inhibition) at 10uM” value is -52.4%. With `CCN1CCN(C(=O)Cc2ccccc2OC)CC1` the figure was 13.3%; with `COc1cccc(C(=O)NCc2ccc3c(c2)cc(C)n3C)c1`, 17%; with `CCN1CCN(c2ccc([N+](=O)[O-])c(Sc3nc4ccccc4[nH]3)c2)CC1`, -60.4%.

With `O=C(O)c1ccc(NC(=O)c2cccs2)cc1`, the “hERG current change (%, negative = inhibition) at 10uM” value is on record as 10.1%. For the compound `COc1ccc(S(N)(=O)=O)cc1C(=O)NCCCN1CCN(c2ccc(C)cc2)CC1`, the “hERG current change (%, negative = inhibition) at 10uM” value is reported as -50.7%.

On to `CC(=O)C1=C(O)C(=O)N(c2ccc(Br)cn2)C1c1ccccc1F` (stereo not shown), for which the “hERG current change (%, negative = inhibition) at 10uM” value is on record as 10.6%. With `CN1CCN(c2ccc(C(F)(F)F)cc2NC(=O)c2ccco2)CC1` the figure was -54.5%. `CC1=Nc2ccccc2NC(=O)C1Sc1nnc(C)s1` (stereo not shown): the “hERG current change (%, negative = inhibition) at 10uM” value is reported as -12.6%. Consider `Clc1ccccc1Cn1nnc(-c2ccccc2)n1`, for which the “hERG current change (%, negative = inhibition) at 10uM” value was found to be 4.02%. Consider `Cn1c(N2CCOCC2)c(C#N)c2ccccc21`, for which the “hERG current change (%, negative = inhibition) at 10uM” value is -3.19%. With `Cc1ccc(OCc2nnc(SCC(=O)c3ccccc3)n2Cc2ccco2)cc1` the figure was -47.1%. On to `O=[N+]([O-])c1cc(S(=O)(=O)N2CCCC2)ccc1OCCOc1ccccc1`, for which the “hERG current change (%, negative = inhibition) at 10uM” value is recorded as -32.4%. With `CCN(CC)CCCNC(=O)CSc1nc2c(c(C(F)(F)F)n1)CCc1ccccc1-2` the figure was -52.2%; with `COc1cc2cc(CN(CCN3CCCC3)C(=O)Nc3ccc(F)cc3)c(=O)[nH]c2cc1OC`, -7.92%; with `Cc1nc2ccccc2nc1OCC(=O)Nc1ccccc1`, 14.8%.

Consider `CN(C)c1nc(NCc2ccccc2)nc(N/N=C/c2cccc(Br)c2)n1`, for which the “hERG current change (%, negative = inhibition) at 10uM” value is on record as 29.7%. With `Cc1ccnn1CCC(=O)N1CCCC(N2CCN(c3cccc(Cl)c3)CC2)C1` (stereo not shown) the figure was -30.3%; with `Cc1ccc(S(=O)(=O)N/N=C\c2cn(CC(N)=O)c3ccccc23)cc1C`, 5.21%; with `CCOC(=O)C1(CC2CC2)CCN(Cc2cn[nH]c2-c2ccccc2)CC1`, -79.5%. On to `Cc1cccc(N2CCc3c2nc2ccccc2c3N)c1.O=C(O)C(=O)O`, for which the “hERG current change (%, negative = inhibition) at 10uM” value is recorded as -53.7%.

Turning to `C/C(=N\OC(=O)Nc1ccccc1)c1ccc(C)cc1`, the “hERG current change (%, negative = inhibition) at 10uM” value is -15.9%. As to `O=C(O)CN1C(=O)C2C3C=CC(C2C1=O)C1C(=O)N(CC(=O)O)C(=O)C31` (stereo not shown), the “hERG current change (%, negative = inhibition) at 10uM” value was found to be 21.8%.

Consider `CCCCc1ccc(NC(=O)CSc2nc(=O)n(CCCN3CCOCC3)c3c2CCC3)cc1`, for which the “hERG current change (%, negative = inhibition) at 10uM” value is given as -64.5%.

For `CCCn1c(O)c(CN2CCCCC2)c(C)c(C#N)c1=O`, the “hERG current change (%, negative = inhibition) at 10uM” value is 15.5%. With `N=c1c(C(=O)NCC2CCCO2)cc2c(=O)n3ccccc3nc2n1C1CCCC1` (stereo not shown) the figure was -76.9%. `CC(=O)Nc1ccccc1NC(=O)c1ccc(C)cc1C`: the “hERG current change (%, negative = inhibition) at 10uM” value stood at 23.7%.

With `CC(=O)Nc1ccc(N2C(=O)CSC2c2ccc([N+](=O)[O-])cc2)cc1` (stereo not shown), the “hERG current change (%, negative = inhibition) at 10uM” value is reported as -11.3%.

With `NC(=O)Cc1nc2scc(-c3ccccc3)c2c(=O)[nH]1`, the “hERG current change (%, negative = inhibition) at 10uM” value was 37.9%. Turning to `Cc1ccc(C(=O)N2CCN(c3ncnc4c(-c5ccccc5)nsc34)CC2)cc1`, the “hERG current change (%, negative = inhibition) at 10uM” value is 18.1%. As for `CCN1CCN(CCCNC(=O)c2ccc(CS(=O)c3ccc(Br)cc3)o2)CC1` (stereo not shown), the “hERG current change (%, negative = inhibition) at 10uM” value turned out to be 24.5%. With `COCCNC(=O)COc1ccccc1Cl` the figure was 1.56%; with `COc1ccc2sc(-c3ccccc3OC)c(-c3ccc4c(c3)OCCO4)c2c1`, 17.2%; with `COc1ccc(C(=O)NC(C)CCc2ccccc2)c(OC)c1` (stereo not shown), -26.3%. With `O=C(O)COCC(=O)N1CCCN(c2nccc(C(F)(F)F)n2)CC1` the figure was 17.7%; with `CC(C(N)=O)N1CC(c2ccccc2)CC1=O` (stereo not shown), -4.86%; with `O=C(c1cccc(N2C(=O)C3C4C=CC(C4)C3C2=O)c1)N1CCN(c2ccccc2)CC1` (stereo not shown), -1.68%. `O=C(COc1cccc2c1CCN(Cc1ccccc1F)C2=O)N1CCCCC1`: the “hERG current change (%, negative = inhibition) at 10uM” value is -43.4%. As for `O=C(NCCCN1CCC(Cc2ccccc2)CC1)C1CC(=O)N(C2CCCCCC2)C1` (stereo not shown), the figure is -66.8%. With `O=C(NC(=S)Nc1ccc(CN2CCCCC2)cc1)c1cc2ccccc2o1`, the “hERG current change (%, negative = inhibition) at 10uM” value is on record as -24.3%. As for `Cc1ccc2nc(SCc3ccc([N+](=O)[O-])cc3)nc(C)c2c1`, the figure is 0.901%; as for `CN(C)C(=O)NC(O)C(Cl)Cl` (stereo not shown), -2%; as for `CCCN1C(=O)CC(C(=O)OC)=C1C`, 12.9%. As for `CCN(CC(=O)NCc1ccc(Cl)cc1)C(=O)CSc1ccc(Br)cc1`, the figure is -79.2%; as for `CC1CCCN(c2ncnc3c2cnn3-c2ccccc2)C1` (stereo not shown), -1.2%; as for `CCN(CC)CCNC(=O)c1cn(CC)c2ccc(S(=O)(=O)N(C)C)cc2c1=O`, 11.1%. For `CC(C)(C)c1ccc(C(=O)NCCC(=O)NCc2ccco2)cc1`, the “hERG current change (%, negative = inhibition) at 10uM” value is listed as -36.1%. As to `O=C(NCCO)Nc1ccc(Cl)cc1`, the “hERG current change (%, negative = inhibition) at 10uM” value is reported as 27.7%. `CC(C)c1ccc(OCC(=O)Nc2ccccc2C(=O)N2CCOCC2)cc1`: the “hERG current change (%, negative = inhibition) at 10uM” value is recorded as -18.9%.

In the case of `CCOC(=O)CNc1ncnc2nc[nH]c12`, the “hERG current change (%, negative = inhibition) at 10uM” value is 9.53%. As for `O=S(=O)(NCC(c1cccnc1)N1CCOCC1)c1cccs1` (stereo not shown), the figure is -10.9%; as for `CCCn1c(SCc2ccc(Cl)cc2)nc2c1c(=O)[nH]c(=O)n2C`, 0.36%. On to `CN1C(C(=O)NCC2CC2)CC2Cn3c(nc4cc(Cl)c(Cl)cc43)C21` (stereo not shown), for which the “hERG current change (%, negative = inhibition) at 10uM” value is listed as -34.3%.

On to `COc1ccccc1CNC(=O)C1(C)Oc2cccnc2NC1=O` (stereo not shown), for which the “hERG current change (%, negative = inhibition) at 10uM” value was 9.69%.

In the case of `O=S(=O)(c1ccc(Cl)cc1)c1nc(-c2ccco2)oc1N1CCOCC1`, the “hERG current change (%, negative = inhibition) at 10uM” value is on record as -55.4%.
